Data published in PubChem BioAssay AID2661 (Broad Institute, 2010).
Screen size: about 320,000 compounds; about 240 (0.075%) were called active.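 Rule for the calls: active = inhibition at or above 25%, using the most active replicate where run in duplicate; inactive = inhibition below 25%.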 The sample as a whole holds a higher share of actives than the screen did.

target: Serine/threonine-protein kinase 33 (Homo sapiens) (UniProt Q9BYT3); experiment: inhibitors of purified STK33 kinase, primary screen, biochemical, ADP-Glo luminescence, homogeneous, cell-free (AID 2661); conditions: purified STK33, MBP phosphorylation, at 10 µM, hits give high values
Sequence (Q9BYT3 whole entry, looked up): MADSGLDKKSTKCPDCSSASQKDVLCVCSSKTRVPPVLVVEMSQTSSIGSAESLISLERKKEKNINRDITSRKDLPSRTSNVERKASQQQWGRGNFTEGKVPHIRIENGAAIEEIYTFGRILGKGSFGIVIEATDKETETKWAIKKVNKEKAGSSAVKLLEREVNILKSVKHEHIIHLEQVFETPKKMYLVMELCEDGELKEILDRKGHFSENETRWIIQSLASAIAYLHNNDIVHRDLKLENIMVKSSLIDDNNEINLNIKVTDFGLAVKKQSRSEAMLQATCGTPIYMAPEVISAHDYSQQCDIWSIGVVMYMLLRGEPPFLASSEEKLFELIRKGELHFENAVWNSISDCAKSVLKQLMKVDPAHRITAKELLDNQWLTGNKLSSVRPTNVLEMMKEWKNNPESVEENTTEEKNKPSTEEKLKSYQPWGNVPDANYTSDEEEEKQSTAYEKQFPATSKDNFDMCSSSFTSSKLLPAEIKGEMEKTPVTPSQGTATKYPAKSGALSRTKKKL

inhibition, inactive:
Cn1cccc1C(=O)OCC(=O)NCCc1ccccc1 -0.939%
CC(=O)c1c(C)[nH]c(C(=O)COC(=O)c2cccs2)c1C -3.01%
CCOc1ccc(Br)cc1S(=O)(=O)Nc1ccc(S(=O)(=O)Nc2cc(C)on2)cc1 -0.663%
Cn1c(N)c(C(=O)COC(=O)c2cccc(S(=O)(=O)N3CCOCC3)c2)c(=O)n(C)c1=O -0.402%
CCN(c1ccccc1)S(=O)(=O)c1ccc(C(=O)Nc2ccccc2OC)cc1 -0.186%
Cc1noc(C)c1C(=O)OC(C)C(=O)Nc1ccc2c(c1)OCO2 (centres undefined) -2.76%
O=[N+]([O-])c1ccc(N=Cc2c(O)ccc3ccccc23)cc1 -0.767%
COc1ccc(Cl)cc1NC(=O)COC(=O)c1ccc(Br)o1 -0.284%
Cc1cc(C)nc(N/N=C/c2ccc([N+](=O)[O-])o2)n1 0.179%
COc1cc(/C=C/C(=O)OCC(=O)NCCCc2ccccc2)ccc1O -0.517%
CC(=O)C(CC(=O)N1CCCC1)C(=O)Nc1ccc(Cl)cc1 (centres undefined) -0.972%
O=C(N[C@@H]1C/C=C\C[C@@H](CC(=O)N(CCO)Cc2ccccc2)C(=O)N[C@H](Cc2ccccc2)COC1=O)OCC1c2ccccc2-c2ccccc21 -2.32%
Cc1ccc(S(=O)(=O)N2CCCCC2)cc1NC(=O)CCNC(=O)c1ccccc1 -0.0957%
C[C@H](CO)N1C[C@H](C)[C@@H](CN(C)C(=O)NC2CCCCC2)Oc2ccc(NC(=O)c3ccncc3)cc2C1=O 0.225%
CC1(c2ccccc2)NC(=O)N(CC(=O)N2CC(=O)Nc3ccccc32)C1=O (centres undefined) -2.96%
CCOC(=O)[C@@H]1[C@H]2COc3ccc(Br)cc3[C@H]2N2C(=O)N(c3ccc(C)cc3)C(=O)[C@@]12C -0.0883%
Cc1ccccc1SCC(=O)OCC(=O)N1CC(=O)Nc2ccccc21 -0.869%
COc1ccc(-c2sc3ccccc3c2-c2ccc(OCCN3CCOCC3)cc2)cc1 -0.928%
C=CC[C@@H](CC(=O)N[C@H](CO)Cc1ccccc1)C(=O)N[C@@H](COC(=O)[C@@H](CC=C)Cc1ccc(F)cc1)Cc1c[nH]c2ccccc12 -0.564%
Cc1ccc(C)c(NC(=O)COC(=O)c2nn(C)c(=O)c3ccccc23)c1 0.213%
O=C(Nc1cccc(S(=O)(=O)N2CCCCC2)c1)c1cncc(Br)c1 -0.246%
CN=c1scc(-c2cc(OC)ccc2OC)n1/N=C/c1c(C)[nH]c2ccccc12 -0.488%
CC(C)C[C@H](CO)Nc1nc(N(C)c2cccc(Cl)c2)c2ncn(C(C)C)c2n1 -0.739%

inhibition, active:
COc1cc(N=Cc2c(O)[nH]c3ccccc23)cc(OC)c1OC 58.4%
